# Screen size: about 420,000 compounds; about 50,000 (12%) were called active. A call without a number means that no potency is given here. Inconclusive results (about 26%) are left out. This excerpt belongs to a sample that is enriched for actives. Unmarked numbers belong to inactive results. Calls come from the whole dose curve; as a rule, active = well fitted inhibition curve with a large enough effect; inconclusive = small, poorly fitted or top-dose-only effect; inactive = flat fitted curve, though single readings scatter.
# Assay: qHTS for Inhibitors of human tyrosyl-DNA phosphodiesterase 1 (TDP1): qHTS in cells in presence of CPT; note: nearly all actives have a fitted effect of over 55% in size
# Settings: chicken DT40 Tdp1-/-;hTDP1 cells + 20 nM CPT, ATP luminescence, 48 h; series mostly up to 46.2 µM
# Method in brief: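 Cell growth measured by CellTiter-Glo luminescence after a minimum 48 h, 37 C compound exposure with 20 nM CPT in Tdp1-knockout DT40 cells stably expressing hTDP1, seeded 400/well; qHTS titration format.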
# Potency is the fitted concentration of half-maximal effect.
SMILES,Potency,"activity change, negative = growth inhibition"
O=C1CCC(C(=O)Nc2ccc(OC(F)F)cc2)N1 (stereo not drawn),inactive,
Cc1ccc(NS(=O)(=O)c2cn(C)c(=O)n(C)c2=O)c(C)c1,inactive,
CN(Cc1ccccc1)C(=O)c1ccc(NC2=NC3CS(=O)(=O)CC3S2)cc1 (stereo not drawn),inactive,
CCC(C)Sc1nc2c(cnn2-c2ccc(F)cc2)c(=O)[nH]1 (stereo not drawn),inactive,
CCC(=O)Nc1ccc(Nc2nc(Cl)nc(Nc3ccc(NC(=O)CC)cc3)n2)cc1,inactive,
C=CCn1c(SCC(=O)CC(=O)OCC)nc2cc(C(=O)N3CCC(C(N)=O)CC3)ccc2c1=O,inactive,
COc1ccc(NC(=O)C(=O)NCc2ccco2)cc1,inactive,
O=C1/C(=C/c2ccc(F)cc2)SC(=S)N1NS(=O)(=O)c1ccccc1,inactive,
CCc1ccc(OC(C)C(=O)Nc2ccc(S(=O)(=O)Nc3cc(C)on3)cc2)cc1 (stereo not drawn),inactive,
CCOc1ccc(N(CC(=O)Nc2ccccc2F)S(=O)(=O)c2c(C)[nH]c(=O)[nH]c2=O)cc1,inactive,
COc1ccc(C(=O)NC(=S)NNC(=O)CCc2ccccc2)cc1,8.2 µM (active),
COc1ccc(C(=O)NCC2CCCO2)cc1S(=O)(=O)NCc1ccc(Cl)cc1 (stereo not drawn),inactive,
Cc1ccccc1C1=N/C(=C/c2cccnc2)C(=O)O1,inactive,
CC(C)=CCc1c(O)c(CC=C(C)C)c2occ(-c3ccc(O)cc3)c(=O)c2c1O,18.4 µM (active),
CC(=O)Nc1ccc(NC(=S)NC(=O)/C=C/c2ccccc2)cc1,inactive,
N#Cc1c(NC(=O)c2ccc(N3CCOCC3)c([N+](=O)[O-])c2)sc2c1CCCC2,inactive,
NC(=O)c1oc2ccccc2c1NC(=O)Cc1ccccc1,inactive,
Cc1cc(NC(=O)c2ccc(F)cc2)ccc1NC(=O)c1ccco1,inactive,
Cc1cccc(N2CCN(c3c(CN4CCCC4)c(=O)oc4ccccc34)CC2)c1C,inactive,
CCOC(=O)c1ccc(NC(=O)c2c(NCc3cccc(OC)c3)sc3c2CCC3)cc1,10.3 µM (active),
CC(C)CN(Cc1c(O)ccc2c(=O)c(-c3ccccc3)coc12)CC(C)C,5.17 µM (active),
COc1ccc(-c2c(C)nn3c(N4CCC(C(=O)N5CCCCC5)CC4)cc(C)nc23)cc1OC,inactive,
O=C(NCc1ccccc1)C1CCCN(S(=O)(=O)c2cccs2)C1 (stereo not drawn),inactive,

SMILES,Potency,"activity change, negative = growth inhibition"
CCn1c(SCC(=O)Nc2ccc3c(c2)OCCO3)nnc1C(C)C,inactive,
COc1ccccc1C(=O)NC(CCSC)C(=O)N1CCN(C(C)=O)CC1 (stereo not drawn),inactive,
CCCNC(=O)C1(C)CCN1C(=O)Cc1ccc(-c2ccccc2)cc1 (stereo not drawn),16.4 µM (active),
Cc1nc2ccc(NC(=S)N3CCC(C)CC3)cc2nc1C,inactive,
CC1(C(=O)NS(=O)(=O)c2ccccc2)CCN1C(=O)C1CCCCC1 (stereo not drawn),inactive,
Cc1ccc(C(=O)Oc2ccc(C(=S)N3CCOCC3)cc2)cc1,inactive,
COC(=O)Cc1csc(/N=C/c2c(O)n(-c3cccc(C(F)(F)F)c3)c(=O)c3ccccc23)n1,6.51 µM (active),
CC(C)OC(=O)CN1CCN(c2ccc(Cl)cc2)CC1,inactive,
CC1(C)CCSC(/C=C/c2ccccc2)=N1,4.61 µM (active),
COCCNC(=S)Nc1cc(S(=O)(=O)N2CCOCC2)ccc1N1CCCCC1,20.6 µM (active),
CCOc1ccc(CN(C)C(=O)c2ccc(=O)[nH]c2)cc1,inactive,
Cc1cc(C(=O)NCC2Cc3cccc(-c4cncnc4)c3O2)c(C)o1 (stereo not drawn),,6.48% [at 9.04 µM]
CC(=O)NS(=O)(=O)c1ccc(N/C(N)=N/c2nc(C)cc(C)n2)cc1,inactive,
COc1ccc(S(=O)(=O)NCc2ccc(C(=O)N(C)Cc3ccco3)cc2)cc1,inactive,
Cc1cc(C)c(S(=O)(=O)c2ccc(F)cc2C)c(=O)[nH]1,inactive,
COc1cccc(CCNC(=O)c2cccc(NC(=O)C3=C(C)OCCS3)c2)c1,23.1 µM (active),
COc1cccc(-n2c(SCC(=O)c3c[nH]c4ccccc34)nc3ccccc3c2=O)c1,20.6 µM (active),
CCCCC[C@@H]1C=C(C(=O)OCC)[C@H](c2ccccc2)N1S(=O)(=O)c1ccc(C)cc1,14.6 µM (active),
COC(=O)c1cc2nc(-c3ccccc3)cc(C(F)(F)F)n2n1,inactive,
O=C(O)c1ccccc1-c1ccccc1C(=O)NCCc1ccccc1,inactive,
CN(Cc1ccc(F)cc1Cl)S(=O)(=O)c1cccs1,inactive,
COc1ccc(N(C(=O)c2snc(C(N)=O)c2N)C(C(=O)NC2CCCC2)c2ccco2)cc1OC (stereo not drawn),inactive,
CC(C)=NN1C(=O)c2ccccc2NC1(C)C,inactive,

SMILES,Potency,"activity change, negative = growth inhibition"
CC(=O)Nc1cccc(NC(=O)CSc2nccn2Cc2ccc(F)cc2)c1,inactive,
CCCCn1c(N)c(N(CCOC)C(=O)c2sc3ccccc3c2Cl)c(=O)[nH]c1=O,inactive,
O=C(NC(=S)Nc1ccccc1N1CCCCC1)c1ccc(F)cc1,inactive,
CCCS(=O)(=O)N1CCCC(C(=O)N2CCN(c3ccccc3)CC2)C1 (stereo not drawn),inactive,
COc1ccc(C#Cc2c(-c3ccc(OC)cc3)oc3ccc(-c4ccc5c(c4)OCO5)cc23)cc1,inactive,
COc1ccc2c(c1)CCc1cnc(-n3ncc(C(=O)NCc4cccnc4)c3C3CC3)nc1-2,,-5.66% [at 9.04 µM]
C/C(=N\NC(=O)Cc1ccc(Cl)cc1)c1ccccn1,1.46 µM (active),
CCC1(C2CCN(Cc3cccnc3)CC2)NC(=O)N(CC2COc3ccccc3O2)C1=O (stereo not drawn),,-5.78% [at 9.04 µM]
CCc1nc2ccc(C(=O)NC3CCN(Cc4ccccc4)CC3)cn2c1N(C)CCN1CCOCC1,inactive,
CCc1cc2c(cc3c(=O)n(CC(=O)NCCc4ccc(OC)c(OC)c4)ncn32)s1,inactive,
COc1ccc(C(=O)CSc2nc(C)cc(C)n2)cc1[N+](=O)[O-],inactive,
Cc1ccccc1Nc1nc(N)nc(COC(=O)CCC(=O)c2ccc(F)cc2)n1,inactive,
CCOC(=O)c1c(NC(=O)c2cccs2)sc(C)c1C,inactive,
CCCCOC(=O)Cn1c(=O)n(CC(=O)OCCCC)c2cc(C)ccc21,inactive,
CCN(CC)c1ccc(C(=O)N/N=C/c2ccc(N3CCOCC3)cc2)cc1,inactive,
CC(=O)Nc1cc(C(=O)NCc2ccc(F)cc2Cl)ccc1Sc1ccc(Cl)cc1,20.6 µM (active),
CC[C@H](C)[C@@H](C(=O)N1CCNCC1)n1cc([C@@H](N)Cc2ccc(O)cc2)nn1,inactive,
COc1ccc(C2C(C(C)=O)=C(O)C(=O)N2Cc2cccnc2)cc1 (stereo not drawn),inactive,
CC(C)Cc1nnc(NC(=O)CCc2ccccc2)s1,inactive,
CCc1c(C)nc(N2CCN(Cc3ccccc3)CC2)[nH]c1=O,inactive,
COCCCNC(=O)[C@H]1N2C(=O)c3ccccc3C2SC1(C)C (stereo partly drawn),inactive,
CCCCNC(=O)OCCSCCS(=O)(=O)c1ccc(Cl)cc1,inactive,
